The structures appear in SMILES notation. Several values for one entry are separate records, joined by “and”; a condition that tells them apart may be missing. Equal values may be shown once. ± gives the standard deviation of the averaged measurements.
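Note: viability read as CCK-8 absorbance at 450 nm in cells co-exposed to the GPX4 inhibitor RSL3, relative to a 0.01% DMSO vehicle control.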

For the assay, the system named is HT-1080. In words: relative cell viability with RSL3 co-treatment (fraction of control); higher = stronger protection from RSL3-induced ferroptosis (higher viability). Conditions: 10 µM.
Consider `Nc1cccc(S(=O)(=O)N2CCCN(S(=O)(=O)c3ccc4c(c3)OCCO4)CC2)c1`, for which the relative cell viability was found to be 0.767 ± 0.049. The same measure for `CN1CCN(S(=O)(=O)c2ccc(-c3cnc(N)c(C(=O)Nc4cccnc4)n3)cc2)CC1`: 0.56 ± 0.087; for `CCN(CC)CCCCNc1ncc2cc(-c3cc(OC)cc(OC)c3)c(NC(=O)NC(C)(C)C)nc2n1`: 0.633 ± 0.14; for `O=C(O)c1ccc(Nc2ncc3c(n2)-c2ccc(Cl)cc2C(c2c(F)cccc2F)=NC3)cc1`: 0.433 ± 0.045. The result for `O=c1cc(N2CCOCC2)oc2c(-c3ccccc3)cccc12` reads 0.76 ± 0.16; that for `N#CC[C@H](C1CCCC1)n1cc(-c2ncnc3[nH]ccc23)cn1`, 0.897 ± 0.083; that for `C1=N/C2=N/c3ccc(OCCN4CCCC4)c(c3)COC/C=C/COCc3cccc(c3)C(=C1)N2` [Pacritinib (SB1518)], 0.467 ± 0.096. The same measure for `Cc1ccc(S(=O)(=O)/C=C/C#N)cc1`: 0.463 ± 0.042; for `O=C(NC1CCNCC1)c1n[nH]cc1NC(=O)c1c(Cl)cccc1Cl`: 0.56 ± 0.18. As for `CS(=O)(=O)CCNCc1ccc(-c2ccc3ncnc(Nc4ccc(OCc5cccc(F)c5)c(Cl)c4)c3c2)o1`, the relative cell viability was found to be 0.673 ± 0.032.

On to `C[C@H]1[C@H](C)CC[C@]2(C(=O)O)CC[C@]3(C)C(=CC[C@@H]4[C@@]5(C)C[C@@H](O)[C@H](O)[C@@](C)(CO)[C@@H]5CC[C@]43C)[C@H]12` [Asiatic Acid], for which the relative cell viability was 0.58 ± 0.14. The result for `CN(C)Cc1cccc(N/C(=C2\C(=O)Nc3cc(C(N)=O)ccc32)c2ccccc2)c1` reads 0.627 ± 0.045; that for `Cc1c(F)cc(C(=O)NC2CC2)cc1-c1ccc(C(=O)NCC(C)(C)C)cn1`, 0.563 ± 0.12. The result for `Cc1ncc(-c2ccnc(Nc3ccc(S(C)(=O)=O)cc3)n2)n1C(C)C` reads 0.43 ± 0.095. The same measure for `C=CC(=O)Nc1cccc(Nc2nc(Nc3ccc(OCCOC)cc3)ncc2F)c1`: 0.563 ± 0.078. For the molecule `Cc1nc(Nc2cnn(C3CCNCC3)c2)nc2c1N(C)C(=O)c1cc3ccccc3cc1N2C`, the relative cell viability is 0.627 ± 0.09. The same measure for `NC(=O)Nc1sc(-c2ccc(F)cc2)cc1C(N)=O`: 0.87 ± 0.046; for `CC(C)n1nc(-c2ccc3oc(N)nc3c2)c2c(N)ncnc21`: 0.787 ± 0.058. The result for `CC(C)(C)Cn1c(N)nc2ccc(-c3[nH]c(C(C)(C)C)nc3-c3ccc(F)cc3)nc21` reads 0.71 ± 0.017; that for `COc1ccccc1-c1cc(Nc2cccc(CS(N)(=O)=O)c2)ncn1`, 0.613 ± 0.095; that for `C[C@@H]1CN(CC(=O)Nc2ccc3c(c2)Cc2cccc(-c4cc(=O)cc(N5CCOCC5)o4)c2S3)C[C@H](C)O1`, 0.46 ± 0.11. The same measure for `Nc1nc(N)c(N=O)c(OCC2CCCCC2)n1`: 0.82 ± 0.01. In the case of `C=CC(=O)Nc1ccc(CN2C(=O)N(c3cc(OC)cc(OC)c3)Cc3cnc(Nc4ccc(N5CCN(C)CC5)cc4)nc32)cc1`, the relative cell viability is 0.56 ± 0.01. The same measure for `C#Cc1cccc(Nc2ncnc3cc4c(cc23)OCCOCCOCCO4)c1` [Icotinib]: 0.64 ± 0.075; for `C[C@H](NC(=O)/C(C#N)=C/c1cccc(Br)n1)c1ccccc1`: 0.807 ± 0.13.

As to `CCn1c2ccccc2c2cc(Nc3ccnc(NCCCN4CCOCC4)n3)ccc21`, the relative cell viability was 0.64 ± 0.089. The result for `Cc1cnc(-c2cnc(NCCNc3ccc(C#N)cn3)nc2-c2ccc(Cl)cc2Cl)[nH]1` reads 0.55 and 0.457. On to `COc1nccc(-c2c(-c3ccc(F)cc3)ncn2C2CCC(O)CC2)n1` (centres undefined), for which the relative cell viability stood at 0.667 ± 0.16.

With `CCCS(=O)(=O)Nc1ccc(F)c(C(=O)c2c[nH]c3ncc(-c4ccc(Cl)cc4)cc23)c1F` [Vemurafenib (PLX4032, RG7204)], the relative cell viability came to 0.323 ± 0.091. The same measure for `Cc1cc(Nc2ncc(Cl)c(Nc3ccccc3S(=O)(=O)C(C)C)n2)c(OC(C)C)cc1C1CCNCC1` [Ceritinib (LDK378)]: 0.513 ± 0.057.

For `COc1cc2c(Nc3ccc(NC(=O)c4ccccc4)cc3)ncnc2cc1OCCCN1CCOCC1`, the relative cell viability turned out to be 0.717 ± 0.23. Regarding `CN1CCN(c2ccc(Nc3cc(-c4cccc(-n5ccc6cc(C7CC7)cc(F)c6c5=O)c4CO)cn(C)c3=O)nc2)CC1`, the relative cell viability was found to be 0.763 ± 0.067. The same measure for `CN(C)C/C=C/C(=O)Nc1cc2c(Nc3ccc(F)c(Cl)c3)ncnc2cc1O[C@H]1CCOC1` [Afatinib (BIBW2992)]: 0.72 ± 0.061; for `C=CC(=O)Nc1cccc(Oc2nc(Nc3ccc(N4CCN(C)CC4)cc3)nc3ccsc23)c1`: 0.55 ± 0.082; for `CN1CC[C@H](c2c(O)cc(O)c3c(=O)cc(-c4ccccc4Cl)oc23)[C@H](O)C1` [Flavopiridol (Alvocidib)]: 0.49 ± 0.13.

`COc1cc(Nc2ncc(F)c(Nc3ccc4c(n3)N(COP(=O)(O)O)C(=O)C(C)(C)O4)n2)cc(OC)c1OC` [Fostamatinib (R788)]: the relative cell viability came to 0.6 ± 0.017. Consider `Nc1nccc(Oc2ccc(NC(=O)c3c[nH]cc(-c4ccc(F)cc4)c3=O)cc2F)c1Cl`, for which the relative cell viability came to 0.57 ± 0.036.

With `CCn1c(-c2nonc2N)nc2c(C#CC(C)(C)O)ncc(OC[C@H]3CCCNC3)c21`, the relative cell viability worked out at 0.563 ± 0.18. As for `N#Cc1c(O)c2c(-c3ccc(-c4ccccc4O)cc3)csc2[nH]c1=O`, the relative cell viability was found to be 0.793 ± 0.046.
